{"source": "PubChem BioAssay AID434973", "about": "(Sanford-Burnham Center for Chemical Genomics, 2010)", "note": "In all, about 330,000 compounds went through this assay and about 4,900 (1.5%) were called active. This is one part of a sample in which actives are shown more often than they occur. Values without a mark were called inactive.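 Rule for the calls: active = inhibition above about 50% at the single test dose (limit read from the data); inactive = the rest.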"}
{"target": "Sentrin-specific protease 7 (Homo sapiens) (UniProt Q9BQF6)", "assay": "blockers of human SENP7 peptidase activity – biochemical, luminescence, uHTS, primary screen (AID 434973);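 note: plate controls were DMSO with enzyme for no effect and no enzyme buffer wells for full effect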", "conditions": "recombinant SENP7, Z-RLRGG-aminoluciferin luminescence, 40 min; at 5 µM; active compounds read high"}
{"smiles": "CCN(C(=O)COC(=O)c1c(C)nn(-c2ccccc2)c1Cl)c1c(N)n(Cc2ccccc2)c(=O)[nH]c1=O", "inhibition": "2.84%"}
{"smiles": "CCc1noc(C)c1C(=O)Nc1nc2ccc(OC)cc2s1", "inhibition": "53.6% (active)"}
{"smiles": "O=C(Nc1ccc(Cl)cc1)Nc1ccc(C(=O)N2CCOCC2)cc1", "inhibition": "11.1%"}
{"smiles": "CC1CCc2sc3nc(N4CCN(CCO)CC4)n4ncnc4c3c2C1", "note": "(centres undefined)", "inhibition": "-6.6%"}
{"smiles": "CCCc1ccc(OCCNC(=O)c2ccccc2Br)cc1", "inhibition": "-1.05%"}
{"smiles": "CN(CCO)c1ccc(/C=N/Nc2nncc3ccccc23)cc1", "inhibition": "93% (active)"}
{"smiles": "Cn1c(-c2ccco2)nc2cc3ccccc3cc21", "inhibition": "98.5% (active)"}
{"smiles": "COc1cc(/C=N/NC(=O)CCc2n[nH]c(=O)[nH]c2=O)ccc1O", "inhibition": "2%"}
{"smiles": "Cc1cccc(NC(=O)CSCC(=O)Nc2nnc(C3CC3)s2)c1", "inhibition": "4.12%"}
{"smiles": "O=C(O)C1=CCCN(CCON=C(c2ccccc2)c2ccccc2)C1", "inhibition": "1.76%"}
{"smiles": "COc1cc(SC)ccc1C(=O)N(Cc1ccccc1)c1ccccc1", "inhibition": "-1.54%"}
{"smiles": "Cc1ccc(-c2csc(NC3OC(=O)c4ccccc43)n2)cc1", "note": "(centres undefined)", "inhibition": "-11.5%"}
{"smiles": "COc1ccc([N+](=O)[O-])cc1-c1nc2ccccc2nc1-c1ccccc1", "inhibition": "-0.763%"}
{"smiles": "CC(=O)Oc1ccc(-c2nc3c(C)cccc3c(=O)o2)cc1", "inhibition": "-7.63%"}
{"smiles": "O=C(COC(=O)c1ccncc1)Nc1ccc2c(c1)OCO2", "inhibition": "-10.3%"}
{"smiles": "CNc1nc(Nc2ccc(C)c(Cl)c2)nc(N)c1[N+](=O)[O-]", "inhibition": "99.9% (active)"}
{"smiles": "COc1ccc(CNC(=O)Cc2ccc(-c3ccccc3)cc2)cc1OC", "inhibition": "-4.04%"}
{"smiles": "COC(=O)c1ccc(/C=C/c2c(-c3ccc(OC)cc3)sc3ccccc23)cc1", "inhibition": "3.42%"}
{"smiles": "COc1ccc(NS(=O)(=O)c2cc(C(=O)Nc3ccccc3C(=O)O)ccc2C)cc1", "inhibition": "9.65%"}
{"smiles": "O=C(CCC(=O)c1cccs1)Nc1nc2ccccc2s1", "inhibition": "1.54%"}
{"smiles": "COc1ccc(N2C(=O)CCC(C(=O)Nc3ccccn3)C2c2ccc(OC)c(OC)c2)cc1", "note": "(centres undefined)", "inhibition": "9.84%"}
{"smiles": "COc1ccc(-c2csc(Nc3ccccn3)n2)cc1", "inhibition": "86.2% (active)"}
{"smiles": "CCC1C(=O)c2ccccc2N(C)C1=O", "note": "(centres undefined)", "inhibition": "-6.31%"}
{"smiles": "COc1cccc2sc(Nc3nc(C)c(C(C)=O)s3)nc12", "inhibition": "69.1% (active)"}
{"smiles": "C(=N/Nc1cc(N2CCOCC2)nc(N2CCOCC2)n1)/c1ccccc1", "inhibition": "31.9%"}
{"smiles": "CCSc1nc2c(c(=O)[nH]1)C(c1cccnc1)C(C(=O)OC(C)C)=C(C)N2", "note": "(centres undefined)", "inhibition": "11%"}
{"smiles": "O=C(COC(=O)c1ccc(F)cc1)Nc1ccc2c(c1)OCO2", "inhibition": "-9.15%"}
{"smiles": "CC(=O)Nc1ccc(S(=O)(=O)NCC2CCC(C(=O)NCCc3ccccc3)CC2)cc1", "note": "(centres undefined)", "inhibition": "2.3%"}
{"smiles": "NC(=O)C1CCN(C(=O)c2ccc(F)c(S(=O)(=O)N3CCOCC3)c2)CC1", "inhibition": "10.4%"}
{"smiles": "Cc1nonc1C(=O)N/N=C/c1ccc(O)cc1", "inhibition": "98.8% (active)"}
{"smiles": "Cc1cccc(NC(=O)c2ccc3nsnc3c2)c1C", "inhibition": "2.56%"}
{"smiles": "O=C(O)c1ccc(/C=N/Nc2nc(N3CCCCC3)nc(N3CCCCC3)n2)cc1", "inhibition": "-3.32%"}
{"smiles": "CC(OC(=O)c1ccc(Cl)cc1O)C(=O)NCCC1=CCCCC1", "note": "(centres undefined)", "inhibition": "-16.5%"}
{"smiles": "CC(=O)Nc1ccc(CN2CCC(Oc3ccc(C(=O)N4CCCC4)cc3)CC2)cc1", "inhibition": "0.753%"}
{"smiles": "CC(Sc1sc(=S)sc1SC(C)C(=O)O)C(=O)O", "note": "(centres undefined)", "inhibition": "-0.431%"}
{"smiles": "O=C(OCc1ccc(Br)cc1)c1cccc(-c2nnc(-c3ccccc3)o2)c1", "inhibition": "23.5%"}
{"smiles": "CCOCCCNC(=O)C1(O)c2cc(Br)ccc2NC(=O)N1c1ccc(C)c(C)c1", "note": "(centres undefined)", "inhibition": "8.05%"}
{"smiles": "S=C(Nc1ccc2c(c1)OCO2)N1CCCC1", "inhibition": "-4.52%"}
{"smiles": "O=C(COC(=O)c1cccnc1Cl)NC(=O)NC1CCCCC1", "inhibition": "-2.4%"}
{"smiles": "COCOc1cc(O)c(C(=O)/C=C/c2ccc(OCOC)c(OCOC)c2)c(OCOC)c1", "inhibition": "6.61%"}
{"smiles": "O=C(/C=C/c1ccc2c(c1)OCCO2)c1ccc(O)cc1", "inhibition": "68.4% (active)"}
{"smiles": "Cc1ccn(C(CC(=O)c2ccc(Br)cc2)C(=O)O)n1", "note": "(centres undefined)", "inhibition": "4.97%"}
{"smiles": "Cn1c(-c2ccc(C(=O)c3ccccc3)s2)nc2ccccc21", "inhibition": "98.5% (active)"}
{"smiles": "Cc1ccccc1Nc1c([N+](=O)[O-])ccc2nonc12", "inhibition": "-0.26%"}
{"smiles": "O=C(Nc1ccc(Cl)cn1)c1ccc2c(c1)OCCO2", "inhibition": "82.6% (active)"}
{"smiles": "CN1C(=O)/C(=C\\c2cc(Br)cs2)c2ccccc21", "inhibition": "80.9% (active)"}
{"smiles": "CC(NC(=O)Nc1cccc([N+](=O)[O-])c1)c1ccc2c(c1)OCO2", "note": "(centres undefined)", "inhibition": "3.89%"}
{"smiles": "c1ccc2[nH]c(-c3nc4ccccc4[nH]3)nc2c1", "inhibition": "99.5% (active)"}
{"smiles": "COCCN(CCOC)c1nc(N)c2c(N)nc3c(c2c1C#N)CC(=O)N3Cc1ccc(Cl)cc1", "inhibition": "58.9% (active)"}
{"smiles": "Cc1nc(-c2ccc(F)cc2)c(CC(=O)N(C)CC(=O)Nc2c(C)cccc2C)s1", "inhibition": "-11.8%"}
{"smiles": "CCOC(=O)c1ccc(Nc2cc(C)nc3nc(C)nn23)cc1", "inhibition": "0.148%"}
{"smiles": "CCN(CC(=O)Nc1ccccc1C(F)(F)F)C(=O)C1CCN(C(=O)Nc2ccccc2)CC1", "inhibition": "3.1%"}
{"smiles": "CCC(=O)NC(Nc1cc(C)ccn1)(C(F)(F)F)C(F)(F)F", "inhibition": "98.5% (active)"}
{"smiles": "Cc1cccc(NC(=O)c2cccnc2Cl)n1", "inhibition": "5.58%"}
{"smiles": "CC(=O)Nc1ccc(S(=O)(=O)Nc2cc(C)cn(Cc3ccc(C)cc3)c2=O)cc1", "inhibition": "2.97%"}
{"smiles": "CCc1ccccc1OCC(=O)Nc1ccc(C)c(S(=O)(=O)N2CCCCCC2)c1", "inhibition": "1.37%"}
{"smiles": "Cc1nc(-c2ccc([N+](=O)[O-])cc2)c(-c2ccccc2)o1", "inhibition": "-7.84%"}
{"smiles": "O=C(N/N=C/c1cccc(O)c1)c1cc2c(ccc3ccccc32)o1", "inhibition": "-13.1%"}
{"smiles": "CCOc1ccccc1NC(=O)c1cccnc1", "inhibition": "-1.12%"}
{"smiles": "Cc1ccc(-n2ncc3c(Nc4cccc(C(=O)O)c4)ncnc32)cc1", "inhibition": "92.6% (active)"}
{"smiles": "Cc1cc(C(=O)N/N=C\\C(Br)=C\\c2ccccc2)c(C)o1", "inhibition": "21.1%"}
{"smiles": "COc1ccc(OCC(O)CN(C)C(=O)C(C)Oc2ccccc2)cc1", "note": "(centres undefined)", "inhibition": "11.8%"}
{"smiles": "O=C(c1cc(COc2c(F)cccc2F)on1)N1CCSCC1", "inhibition": "0.456%"}
{"smiles": "CCc1ccc(OCC(O)CN2CCN(CCO)CC2)cc1", "note": "(centres undefined)", "inhibition": "7.06%"}
{"smiles": "Cc1csc(SCC(=O)Nc2sccc2C#N)n1", "inhibition": "94% (active)"}
{"smiles": "COc1cc(SC)ccc1C(=O)NNC(=O)C1COc2ccccc2O1", "note": "(centres undefined)", "inhibition": "5.69%"}
{"smiles": "Cc1ccccc1Nc1scc(-c2ccc(Br)cc2)[n+]1-c1ccccc1C", "inhibition": "0.441%"}
{"smiles": "CC(C)CCOc1ccc(C(=O)C[N+]2(C)CCOCC2)cc1", "inhibition": "0.789%"}
{"smiles": "CC(=O)c1ccc(NC(=O)c2ccc3c(Cl)c4c(nc3c2)CCCC4)cc1", "inhibition": "-3.44%"}
{"smiles": "Cc1nn(C)cc1C(=O)c1ccccc1", "inhibition": "7.95%"}
{"smiles": "CCCCNc1ccc(C(=O)Nc2cccc(C)n2)cc1[N+](=O)[O-]", "inhibition": "-7.17%"}
{"smiles": "CSc1ccc(/C=N\\NC(=O)CC(=O)NC(C)C)cc1", "inhibition": "4.98%"}
{"smiles": "COc1ccccc1N(CC(=O)Nc1ccccc1C(=O)N1CCCC1)S(C)(=O)=O", "inhibition": "5.42%"}
{"smiles": "COc1cc(/C=C2\\Oc3ccc(C#Cc4ccc(O)cc4)cc3C2=O)cc(OC)c1", "inhibition": "-7.29%"}
{"smiles": "Cc1cccc(NC(=O)Nc2ccc3c(c2)OCO3)n1", "inhibition": "17%"}
{"smiles": "Cc1cc(=O)[nH]c(N/N=C/c2ccc3c(c2)OCCO3)n1", "inhibition": "6.15%"}
{"smiles": "Cc1ccc(-n2c(C)cc(C(=O)CSc3nnc4ccccn34)c2C)cc1", "inhibition": "-18.4%"}
{"smiles": "CC(C)(C)n1nc2c(c1NC(=O)c1cc3ccccc3o1)CSC2", "inhibition": "6.18%"}
{"smiles": "C[C@@H](NC(=O)OC(C)(C)C)c1nnc(S(=O)(=O)Cc2ccccc2)o1", "inhibition": "-2.96%"}
{"smiles": "Cc1ccn2c(=O)c(C(=O)NCCC3=CCCCC3)c(O)nc2c1", "inhibition": "9.74%"}
{"smiles": "CN1C(=O)/C(=N/OC(=O)c2ccccc2Br)c2ccccc21", "inhibition": "4.98%"}
{"smiles": "O=C1C(=O)N(CCCN2CCOCC2)C(c2ccc([N+](=O)[O-])cc2)/C1=C(\\O)c1ccc2c(c1)OCCO2", "note": "(centres undefined)", "inhibition": "56.5% (active)"}
{"smiles": "COC(=O)C(=Nc1ccccc1)/C(C(=O)C(=O)N(C)c1ccccc1)=C(\\O)c1ccc(Cl)cc1", "inhibition": "-1.49%"}
{"smiles": "O=C1c2ccccc2C(=O)N1CCC#Cc1ccc2cc(C3(O)CCCCC3)oc(=O)c2c1", "inhibition": "2.91%"}
{"smiles": "CN1CCN(c2ccc(NC(=O)c3ccc4c(c3)OCCO4)cc2Cl)CC1", "inhibition": "-1.01%"}
{"smiles": "CCSc1nnc(NC(=O)c2ccc(C)cc2)s1", "inhibition": "52.7% (active)"}
{"smiles": "N/C(=N\\OC(=O)c1cc(-c2ccccc2)nc2ccccc12)c1ccncc1", "inhibition": "-11.9%"}
{"smiles": "Cn1c(NC(=O)c2ccccc2)nc2ccccc21", "inhibition": "77.2% (active)"}
{"smiles": "O=C1CN(C(=O)c2ccccc2F)C(c2ccc(F)cc2)c2cc(F)ccc2N1", "note": "(centres undefined)", "inhibition": "-0.54%"}
{"smiles": "COc1ccccc1-c1oc2ccccc2c1C#CCCCCO", "inhibition": "5.54%"}
{"smiles": "CN(C(=O)CSc1nncc2ccccc12)C1CCCCC1", "inhibition": "-7.84%"}
{"smiles": "O=C(CN1CCOC1=O)N1CCCC(Nc2ccc(F)c(F)c2)C1", "note": "(centres undefined)", "inhibition": "1.33%"}
{"smiles": "CC(NC(=O)c1ccco1)c1ccc2c(c1)OCO2", "note": "(centres undefined)", "inhibition": "9%"}
{"smiles": "Cc1ccc(CNC(=O)Cn2cnc3c(NCc4ccccc4)ncnc32)o1", "inhibition": "-4.15%"}
{"smiles": "CN(C)C(=O)Cn1c(=O)n(S(=O)(=O)c2ccccc2)c2ccccc21", "inhibition": "2.64%"}
{"smiles": "Nc1nc(C23CC4CC(CC(C4)C2)C3)cs1", "inhibition": "3.32%"}
{"smiles": "CSCc1ccc(C(=O)Nc2cc(C)cc(C)c2)cc1", "inhibition": "75.3% (active)"}
{"smiles": "O=C(Nc1ccccc1)c1ccc2c(c1)OCCCO2", "inhibition": "90.7% (active)"}
{"smiles": "O=C(Nc1ccc2oc(-c3ccc4ccccc4c3)nc2c1)c1cccs1", "inhibition": "-22.1%"}
